Shown are actives, neighbours in structure and some others; about 2.4% of the full set was active somewhere.
AmpC inh no det – inhibitors of E. coli AmpC beta-lactamase without detergent | P00811 | AmpC nitrocefin hydrolysis, absorbance 480 nm, no detergent | Potency, µM (highest dose often 28.7 µM), without a hit: top-dose activity change, negative = inhibition | 71,000 tested, 1.8% active; further: % of control where 0% means no effect
Target sequence (P00811 whole entry, looked up): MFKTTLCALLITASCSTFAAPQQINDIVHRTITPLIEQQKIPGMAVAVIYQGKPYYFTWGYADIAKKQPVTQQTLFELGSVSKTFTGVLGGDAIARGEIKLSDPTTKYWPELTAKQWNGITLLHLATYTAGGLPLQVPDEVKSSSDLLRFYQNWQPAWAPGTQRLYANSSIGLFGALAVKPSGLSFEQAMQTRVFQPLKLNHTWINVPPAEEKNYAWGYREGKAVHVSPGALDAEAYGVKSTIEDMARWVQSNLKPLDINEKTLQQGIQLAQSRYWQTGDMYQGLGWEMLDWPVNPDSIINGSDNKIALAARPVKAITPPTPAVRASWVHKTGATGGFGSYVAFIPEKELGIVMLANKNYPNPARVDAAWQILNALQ
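AmpC, 20 mM phosphate pH 7.0; 15 min cpd preinc, RT; start with nitrocefin (800 uM stock); A480 kinetic read, 20 s intervals, 4 min. No-enzyme wells = negative control.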
SmPrx2 inh – blocks S. mansoni peroxiredoxin 2 enzymatic activity; S. mansoni Prx2 activity coupled to TGR/GSH (TGR is thioredoxin glutathione reductase), NADPH fluorescence loss, qHTS; 65,000 tested, 0.07% active; Potency, µM
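Enzyme mix: 100 uM NADPH, 25 nM TGR, 700 uM GSH, 50 nM Prx2 in 100 mM phosphate pH 7.4, 10 mM EDTA, 0.01% Tween-20. 15 min RT with compound; NADPH/GSH added, H2O2 starts reaction; NADPH fluorescence read 8 min.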
AmpC inh det – blocks E. coli AmpC beta-lactamase in presence of detergent | 71,000 tested, 0.09% active | AID 584 | P00811 | Potency, µM (series often up to 28.7 µM), inactives show at the top dose activity change, negative = inhibition | purified AmpC, nitrocefin hydrolysis with detergent; active means well fitted curve in the direction sought with a large enough effect; inconclusive means small, poorly fitted or top-dose-only effect; further: on the % scale 0 is the no-effect control and ±100 the full control effect
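E. coli AmpC (5.3 nM) in 20 mM phosphate pH 7.0 with 0.01% Triton X-100, preincubated 15 min RT with compound; nitrocefin (2 uL of 800 uM stock) hydrolysis followed by 480 nm absorbance every 20 s over 4 min.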
LT uptake inh – blocks cellular internalization of anthrax lethal toxin; Cells, anthrax lethal toxin internalization, FRET ratio (460/530); Potency, µM (doses to about 40 µM), inactives show at the highest dose activity change, negative = inhibition, most hits filed as inhibitors; 70,000 tested, 0.67% active; AID 912; further: on the % scale 0 is the no-effect control and ±100 the full control effect; nearly all actives have a fitted effect of over 50% in size
Starred values were filed as active, the others as inactive; ? = inconclusive; nt = not tested or not shown; [ ] = another dose, or the depositor's remark. Unless noted, the call rests on the fitted dose curve. Potency means the concentration at half of the fitted maximal effect.

SMILES | AmpC inh no det | SmPrx2 inh | AmpC inh det | LT uptake inh
CC1CCN(CC(C)OC(=O)c2ccc3c(c2)OCCO3)CC1 (configuration not stated) | 4µM*[single pt active] | >57 | 27% | -7%
O=C(NCCN1C(=O)C2C3C=CC(C3)C2C1=O)Nc1cccnc1 (configuration not stated) | 4µM*[single pt active] | >57 | 14% | ?
CC1CC(C)CN(C(=O)C(NS(=O)(=O)c2ccc3c(c2)oc(=O)n3C)C(C)C)C1 (configuration not stated) | 4µM*[single pt active] | >57 | 13% | -6%
CCOC(=O)C1CCN(C(=O)c2ccc(Cl)c(NC3=NC4CS(=O)(=O)CC4S3)c2)CC1 (configuration not stated) | 4µM*[single pt active] | >57 | 12% | 1%
CCOC(=O)/C(C(C)=O)=C1\OC(=O)c2ccccc21 | 13µM* | >57 | 7.9µM* | -4%
CC[N+](=O)[O-] | -11% | nt | 8% | 2%
Cc1ccccc1NS(=O)(=O)c1ccc(C2CNC(=O)C2)cc1 (configuration not stated) | 0% | >57 | 18% | 9%
O=C(CN1CCN(c2ccccc2)CC1)Nc1nnc(-c2ccccc2)s1 | -8% | >57 | -2% | -1%
Cc1c(C(=O)O)nc(/C=C\C(=O)O)[nH]c1=O | 2%[5.75 µM] | >57 | 0%[5.75 µM] | -7%[8 µM]
CCCCCc1cc(O)cc(O)c1 | -8% | nt | 10% | ?
CN[C@@H](CC(C)C)C(=O)N[C@@H]1C(=O)N[C@H](CC(N)=O)C(=O)N[C@H]2C(=O)N[C@H]3C(=O)N[C@H](C(=O)N[C@H](C(=O)O)c4cc(O)cc(O)c4-c4cc3ccc4O)[C@H](O)c3ccc(c(Cl)c3)Oc3cc2cc(c3O[C@@H]2O[C@@H](CO)[C@@H](O)[C@@H](O)[C@H]2O[C@H]2C[C@](C)(N)[C@H](O)[C@H](C)O2)Oc2ccc(cc2Cl)[C@@H]1O | -4% | >57 | -1% | 1%
Cc1onc(-c2c(F)cccc2Cl)c1C(=O)N[C@H]1C(=O)N2[C@H]1SC(C)(C)[C@H]2C(=O)O | 0.0016µM* | >26 | 0.002µM* | 4%[3.58 µM]
Cc1ccc2oc(-c3cccc(NC(=O)C4CCCO4)c3)nc2c1 (configuration not stated) | 113% | >57 | -2% | 0%
COc1ccc(C2CC(c3ccc(F)cc3)Nc3nc(N)nn32)cc1 (configuration not stated) | 4µM*[single pt active] | >57 | 14% | ?
C=CCn1c(SCCCC)nc(O)cc1=O | 4µM*[single pt active] | >57 | 11% | -3%
CN(Cc1ccccc1)c1oc(-c2ccco2)nc1C#N | 6% | >57 | -1% | 10µM*
O=C1c2ccccc2C(Nc2ccc(Cl)cn2)N1c1ccccn1 (configuration not stated) | 4µM*[single pt active] | >57 | 15% | -22%
CCCCNC(=O)c1ccc(CS(=O)(=O)c2ccc(OC)cc2)o1 | 4µM*[single pt active] | >57 | 11% | -6%
CC1(C)CC[C@]2(C(=O)O)CC[C@]3(C)C(=CC[C@@H]4[C@@]5(C)CC[C@H](O)C(C)(C)[C@@H]5CC[C@@]43C)[C@@H]2C1 | -13% | >57 | 0% | ?
CCCC(=O)NCCc1c2n(c3ccc(OC)cc13)Cc1ccccc1-2 | 34% | >57 | 0% | -2%
CC(=O)C1(C)CC2=C(CCCC2(C)C)CC1C (configuration not stated) | -4% | nt | 10% | -27%
CCN(CC)CCNC(=O)c1ccc(CS(=O)(=O)c2ccc(Br)cc2)o1 | 3.2µM*[single pt active] | >57 | 9% | -26%
CNC(=O)[C@@H]1O[C@@H](n2cnc3c(NCc4ccc(N)cc4)ncnc32)[C@@H](O)[C@H]1O | -2% | >57 | 0% | -7%
O=C(Nc1nc(-c2cccs2)cs1)c1ccc(Cl)s1 | ? | >57 | 12% | 10µM*
O=C1CCc2cc(S(=O)(=O)NC(Cc3ccccc3)C(=O)NC3CCCC3)ccc2N1 (configuration not stated) | 4µM*[single pt active] | >57 | 15% | -17%
SMILES | AmpC inh no det | SmPrx2 inh | AmpC inh det | LT uptake inh
CCCCN(CC)CCCNC(=O)c1cc2cc3ccc(OC)cc3nc2o1 | 34% | >57 | -3% | 13µM*
Clc1ccc(-c2nnc(SCc3nc(-c4ccccc4)no3)o2)cc1 | 4µM*[single pt active] | >57 | 11% | ?
NC[C@@H]1O[C@@H](O[C@H]2[C@@H](O)[C@H](O[C@@H]3[C@H](O)[C@H](N)C[C@H](N)[C@H]3O[C@@H]3O[C@@H](CO)[C@H](O)[C@H](O)[C@@H]3N)O[C@H]2CO)[C@H](N)[C@H](O)[C@@H]1O | 2% | >57 | 0% | -5%
CCCC[C@]1(C2CCCC2)Cc2cc(OCC(=O)O)c(Cl)c(Cl)c2C1=O | 3% | >57 | -5% | 4%
COc1ccc(-n2c(=O)c(C)nc3cnc(N(C)C)nc32)cc1 | 20% | >57 | 0% | 10µM*
Nc1nc(Nc2ccccc2)nc2c1ncn2[C@@H]1O[C@@H](CO)[C@H](O)[C@@H]1O | -10% | >57 | -1% | -3%
CN1CCN(C(=O)c2cc(-c3ccc(O)cc3)on2)CC1 | -5% | >57 | 7% | -2%
CC(C)N(Cc1nc(-c2ccccc2)no1)C(=O)CN(C)S(=O)(=O)c1ccccc1 | 73% | >57 | -3% | -15%
CCOCCCNC(=O)CC1Oc2ccc(C)cc2NC1=O (configuration not stated) | 4µM*[single pt active] | >57 | 12% | -7%
